PubChem BioAssay (Tox21)
Inconclusive results are not listed. Active and inactive are the calls of the source. Unless noted, the call rests on the fitted dose curve; in most records, active means well fitted curve in the direction sought with a large enough effect in the repeat runs; inconclusive means weak or mixed curves; inactive means no such curve, though single readings can be large; an effect the other way counts as inactive or inconclusive.

Assays:
[1] = A CellTox Green Cytotoxicity Assay to monitor cytotoxicity in HEK293 cells - 32 hour (AID 1224881); further: nearly all actives have a fitted effect of over 40% in size
How it was run: (§1)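 Tox21 screen in HEK293: membrane-impermeant cyanine dye fluoresces on binding dead-cell DNA; compound pinned 5 h post-seeding, plates held at 37 C, signal read repeatedly through 40 h.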

[2] = A CellTox Green Cytotoxicity Assay to monitor cytotoxicity in HEK293 cells - 8 hour (AID 1224884); further: nearly all actives have a fitted effect of over 35% in size
How it was run: as §1

[3] = qHTS RealTime-Glo MT Cell Viability Assay in HepG2 cells - 16 hour (AID 1224885); further: nearly all actives have a fitted effect of over 50% in size
How it was run: (§2)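 Viability was tracked continuously by NanoLuc luminescence from prosubstrate reduced by living HepG2 cells, at successive time points over 40 h of compound exposure. Cells with reagent were preincubated 5 h at 37 °C before compound addition.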

[4] = qHTS RealTime-Glo MT Cell Viability Assay in HEK293 cells - 24 hour (AID 1224886); further: nearly all actives have a fitted effect of over 50% in size; further: potency means the concentration at half of the fitted maximal effect
How it was run: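 Viability tracked continuously by luminescence as live cells reduce a prosubstrate for NanoLuc; HEK293 cells preincubated 5 h, compound-treated at 37 C, and read at 0, 8, 16, 24, 32 and 40 h.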

[5] = A CellTox Green Cytotoxicity Assay to monitor cytotoxicity in HEK293 cells - 16 hour (AID 1224888); further: nearly all actives have a fitted effect of over 35% in size
How it was run: as §1

[6] = A CellTox Green Cytotoxicity Assay to monitor cytotoxicity in HepG2 cells - 8 hour (AID 1224890); further: nearly all actives have a fitted effect of over 45% in size
How it was run: (§3)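 Measurements at 0, 8, 16, 24, 32 and 40 h of treatment captured CellTox Green fluorescence in HepG2 cells that had been co-plated with reagent and preincubated 5 h at 37 C/5% CO2.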

[7] = qHTS assay to identify small molecule antagonists of the estrogen receptor alpha (ER-alpha) signaling pathway using the BG1 cell line in the presence of 0.1 nM 17-beta-estradiol - cell viability counter screen (AID 1259241); further: nearly all actives have a fitted effect of over 40% in size
How it was run: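 Cytotoxicity counter-screen: live-cell protease activity measured by fluorescence (30 min reagent step) in the same wells. Cells were VM7Luc4E2 with endogenous ER-alpha and ERE-driven luciferase, treated 22 hr at 37C alongside 0.1 nM 17beta-estradiol final.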

[8] = qHTS assay to identify small molecule antagonists of the androgen receptor (AR) signaling pathway using the MDA cell line in the presence of 0.5 nM R1881 - cell viability counter screen (AID 1259242); further: nearly all actives have a fitted effect of over 45% in size
How it was run: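 Concentration-response screen of compounds for toxicity in MDA-kb2 reporter cells: 16 hr at 37C with 0.5 nM R1881, endpoint live-cell protease fluorescence measured in the reporter wells.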

[9] = qHTS assay to identify small molecule HDAC inhibitors (AID 1259364);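 further: wild-type HCT-116 cells with endogenous class I/II HDAC activity; top concentration of the series differs between compounds; nearly all actives have a fitted effect of over 45% in size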
How it was run: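 Screening used wild-type human colon HCT-116 cells incubated overnight, dosed with compounds for 2 hours, and assayed with a homogeneous luminogenic HDAC I/II reagent for 30 minutes at room temperature.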

[10] = qHTS assay to identify small molecule HDAC inhibitors - cell viability counter screen (AID 1259365); further: series mostly up to about 92 µM; nearly all actives have a fitted effect of over 50% in size
How it was run: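 CellTiter-Glo luminescence (30 min, room temperature) reported viability after a 2 h compound exposure at 37 C. Cells: wild-type HCT-116, 1,500 per well, seeded the night before.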

[11] = qHTS assay to identify small molecule agonists of the sonic hedgehog signaling (Shh) pathway - cell viability counter screen (AID 1259366); further: nearly all actives have a fitted effect of over 50% in size
How it was run: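 Cytotoxicity counter screen: CellTiter-Fluor reagent added after 23 h compound exposure, then 1 h at 37C and fluorescence read. Cells were 3T3 Gli1-Luc, seeded 2,000 per well and dosed 4 h post-plating.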

[12] = qHTS assay to identify small molecule agonists of the sonic hedgehog signaling (Shh) pathway (AID 1259368; calls by dose curve;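 further: NIH/3T3-derived 3T3Gli1-Luc cells carrying a stable Gli1-driven firefly luciferase reporter; series mostly up to about 92 µM; nearly all actives have a fitted effect of over 15% in size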)
How it was run: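 Hedgehog pathway agonism scored by increased firefly luciferase luminescence in 3T3Gli1-Luc cells treated 24 hr at 37 C; detection used a 30 min room-temperature reagent incubation.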

[13] = qHTS RealTime-Glo MT Cell Viability Assay in HEK293 cells - 8 hour (AID 1224887)
How it was run: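 HEK293 + NanoLuc + prosubstrate, 600 cells/well; 5 h, 37 C/5% CO2; compound 23 nL in DMSO by pintool; 37 C; luminescence read at 0, 8, 16, 24, 32 and 40 h time points.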

[14] = qHTS assay to identify small molecule antagonists of the sonic hedgehog signaling (Shh) pathway - cell viability counter screen (AID 1259367); further: nearly all actives have a fitted effect of over 55% in size
How it was run: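 Conditioned medium drove Shh signaling in 3T3 Gli1-Luc cells exposed to compounds at 37C and 5% CO2. Viability was determined from CellTiter-Fluor fluorescence, with reagent incubated 1 hr after 23 hr of treatment.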

[15] = A CellTox Green Cytotoxicity Assay to monitor cytotoxicity in HepG2 cells - 32 hour (AID 1224883); further: nearly all actives have a fitted effect of over 50% in size
How it was run: as §3

[16] = qHTS RealTime-Glo MT Cell Viability Assay in HepG2 cells - 0 hour (AID 1224889); further: nearly all actives have a fitted effect of over 50% in size
How it was run: as §2

[17] = target: Androgen receptor (Homo sapiens) (UniProt P10275); assay: qHTS assay to identify small molecule antagonists of the androgen receptor (AR) signaling pathway using the MDA cell line in the presence of 0.5 nM R1881 (AID 1259243); further: nearly all actives have a fitted effect of over 50% in size
How it was run: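 With R1881 held at 0.5 nM (final), compound effects on MMTV-luciferase expression in MDA-kb2 cells were scored by luminescence after a 16 hr, 37C incubation.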

[18] = qHTS assay to identify small molecule phospholipidosis (PLD) inducers (AID 1259344; active means well fitted curve in the direction sought with a large enough effect; an effect the other way counts as inactive or inconclusive)
How it was run: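 After 4 h attachment on collagen I, HepG2 cells were dosed with compound alongside LipidTOX Red, kept 24 h at 37 C, fixed, and imaged for lamellar phospholipid pits.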

[19] = target: Estrogen receptor (Homo sapiens) (UniProt P03372); assay: qHTS assay to identify small molecule antagonists of the estrogen receptor alpha (ER-alpha) signaling pathway using the BG1 cell line in the presence of 0.1 nM 17-beta-estradiol (AID 1259244); further: nearly all actives have a fitted effect of over 50% in size; further: potency means the concentration at half of the fitted maximal effect
How it was run: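 Compounds were tested against 0.1 nM (final) 17beta-estradiol in VM7Luc4E2 cells, which express full-length ER-alpha and an ERE-luciferase reporter; luminescence was recorded following 22 h exposure.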

[20] = A CellTox Green Cytotoxicity Assay to monitor cytotoxicity in HepG2 cells - 0 hour (AID 1224882); further: nearly all actives have a fitted effect of over 35% in size
How it was run: as §3

Measured: Potency

Sequence of Androgen receptor (Homo sapiens) (P10275 whole entry, looked up): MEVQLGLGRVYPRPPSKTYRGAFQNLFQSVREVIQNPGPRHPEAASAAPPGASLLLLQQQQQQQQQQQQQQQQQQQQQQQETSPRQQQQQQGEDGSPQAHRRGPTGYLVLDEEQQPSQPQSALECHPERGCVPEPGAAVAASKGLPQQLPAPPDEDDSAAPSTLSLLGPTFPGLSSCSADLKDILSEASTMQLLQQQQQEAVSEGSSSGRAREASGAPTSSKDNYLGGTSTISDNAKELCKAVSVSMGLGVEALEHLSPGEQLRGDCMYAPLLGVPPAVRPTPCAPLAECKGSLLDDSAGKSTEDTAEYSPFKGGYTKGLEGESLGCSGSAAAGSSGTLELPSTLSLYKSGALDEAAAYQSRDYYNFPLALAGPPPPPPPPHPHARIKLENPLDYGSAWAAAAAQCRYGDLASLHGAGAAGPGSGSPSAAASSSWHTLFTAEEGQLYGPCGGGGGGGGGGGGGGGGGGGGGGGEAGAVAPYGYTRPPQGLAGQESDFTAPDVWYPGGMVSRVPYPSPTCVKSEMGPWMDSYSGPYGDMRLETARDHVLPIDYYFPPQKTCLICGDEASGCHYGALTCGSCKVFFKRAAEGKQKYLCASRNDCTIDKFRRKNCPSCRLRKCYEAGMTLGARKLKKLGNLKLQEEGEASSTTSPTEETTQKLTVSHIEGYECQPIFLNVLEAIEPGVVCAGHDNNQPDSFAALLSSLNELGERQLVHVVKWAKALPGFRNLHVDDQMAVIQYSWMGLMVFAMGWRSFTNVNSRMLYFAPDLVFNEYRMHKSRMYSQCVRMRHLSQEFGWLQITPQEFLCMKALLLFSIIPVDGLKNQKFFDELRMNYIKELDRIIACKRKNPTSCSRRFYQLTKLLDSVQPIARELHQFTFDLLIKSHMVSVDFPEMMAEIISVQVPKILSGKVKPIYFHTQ
Sequence of Estrogen receptor (Homo sapiens) (P03372 whole entry, looked up): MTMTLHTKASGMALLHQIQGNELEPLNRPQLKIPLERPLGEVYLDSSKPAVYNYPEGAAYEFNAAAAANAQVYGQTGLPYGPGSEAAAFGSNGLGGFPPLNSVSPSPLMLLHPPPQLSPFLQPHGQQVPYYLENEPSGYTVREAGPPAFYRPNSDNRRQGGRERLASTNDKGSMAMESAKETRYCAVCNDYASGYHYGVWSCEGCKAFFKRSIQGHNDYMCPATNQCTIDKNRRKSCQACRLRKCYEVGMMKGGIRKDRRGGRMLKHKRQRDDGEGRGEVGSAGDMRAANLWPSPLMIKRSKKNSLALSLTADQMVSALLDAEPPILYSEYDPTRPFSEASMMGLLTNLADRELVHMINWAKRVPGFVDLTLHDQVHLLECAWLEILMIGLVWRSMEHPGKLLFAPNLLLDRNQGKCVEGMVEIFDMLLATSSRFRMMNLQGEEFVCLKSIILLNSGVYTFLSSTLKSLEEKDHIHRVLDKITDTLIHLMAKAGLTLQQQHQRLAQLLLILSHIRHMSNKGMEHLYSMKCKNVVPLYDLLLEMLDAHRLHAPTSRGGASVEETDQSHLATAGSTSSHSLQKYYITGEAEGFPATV

Fc1ccc(C2(Cn3cncn3)OC2c2ccccc2Cl)cc1 (stereo unspecified)
active: [4] 43.6 µM
not listed: [13] | [14] | [15] | [16] | [17] | [18] | [19] | [20]
inactive: all other assays above

COCC(=O)N(c1c(C)cccc1C)N1CCOC1=O
not listed: [15] | [16] | [17] | [18] | [19] | [20]
inactive: all other assays above

CC(COc1ccc(Oc2ccccc2)cc1)Oc1ccccn1 (stereo unspecified)
not listed: [4] | [9] | [13] | [18] | [19] | [20]
inactive: all other assays above

CN1C(=S)CN=C(c2ccccc2)c2cc(Cl)ccc21
not listed: [1] | [2] | [4] | [5] | [17] | [19] | [20]
inactive: all other assays above

Nc1c(Br)cc([N+](=O)[O-])cc1[N+](=O)[O-]
not listed: [5] | [6] | [11] | [12] | [17] | [18] | [20]
inactive: all other assays above

COC(=O)C(C)Oc1ccc(Oc2ccc(Cl)cc2Cl)cc1 (stereo unspecified)
not listed: [5] | [15] | [16] | [17] | [18] | [19] | [20]
inactive: all other assays above

[As]#[In]
not listed: [4] | [6] | [15] | [17] | [18] | [19] | [20]
inactive: all other assays above

CCN(CC)C(=O)[C@@H]1C=C2c3cccc4[nH]cc(c34)C[C@H]2N(C)C1
not listed: [4] | [7] | [11] | [14] | [17] | [20]
inactive: all other assays above

O=C(Cc1ccccc1)OCc1ccccc1
not listed: [1] | [6] | [7] | [9] | [17] | [18]
inactive: all other assays above

Cc1ncc2n1-c1ccc(Cl)cc1C(c1ccccc1F)=NC2
active: [19] 10.6 µM
not listed: [2] | [4] | [15] | [17] | [20]
inactive: all other assays above

Cc1ccccc1CO[C@@H]1C[C@@]2(C(C)C)CC[C@]1(C)O2
not listed: [1] | [4] | [15] | [17] | [18] | [19]
inactive: all other assays above

CC(Cl)(Cl)[N+](=O)[O-]
not listed: [5] | [14] | [15] | [18] | [20]
inactive: all other assays above

CC1(C)COP(Oc2ccccc2)OC1
not listed: [15] | [18] | [19] | [20]
inactive: all other assays above

CC(=O)CC(c1ccc(Cl)cc1)c1c(O)c2ccccc2oc1=O (stereo unspecified)
not listed: [6] | [7] | [16] | [17] | [18] | [20]
inactive: all other assays above

NC(=S)C(N)=S
not listed: [1] | [17] | [18]
inactive: all other assays above

Cc1cccc(C#N)c1
not listed: [4] | [7] | [17] | [18] | [20]
inactive: all other assays above
